Several values for one entry are separate records, joined by “and”; a condition that tells them apart may be missing. Identical values can stand only once. Compounds without any hit were thinned out: in the full panel of roughly 83,000, 20% have a hit.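 For each line, cells grew in 96-well plates with the test compound present at a single concentration for 48 hours.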
Tests used:
Experiment in all cases: NCI-60 one-dose screen, 48 h (100 = growth as untreated, 0 = no growth, -100 = all killed)
Details in all cases: 10 µM unless noted; active = growth percent below 10; inactive = the rest
[1] = test system: HCT-15 colon
[2] = test system: HT29 colon
[3] = test system: SNB-75 CNS
[4] = test system: SNB-19 CNS
[5] = test system: U251 CNS
[6] = test system: PC-3 prostate
[7] = test system: SK-MEL-5 melanoma
[8] = test system: UACC-62 melanoma
[9] = test system: LOX IMVI melanoma
[10] = test system: SK-MEL-28 melanoma
[11] = test system: SK-MEL-2 melanoma
[12] = test system: EKVX NSCLC
[13] = test system: SN12C renal
[14] = test system: UO-31 renal
[15] = test system: TK-10 renal
[16] = test system: ACHN renal
[17] = test system: CAKI-1 renal
[18] = test system: A498 renal
[19] = test system: CCRF-CEM leukemia
[20] = test system: MOLT-4 leukemia

Measured: growth

CCCCOC1NC(=O)NC(=O)C1(F)C(=O)OCC (stereo unspecified)
inactive: [1] 70% and 48.2% | [2] 74.1% and 52.3% | [3] 78% and 81.8% | [4] 101% and 82.6% | [5] 91.6% | [6] 88.4% and 85.6% | [7] 81% and 66.9% | [8] 72% and 52.8% | [9] 73.5% and 52.5% | [10] 83.4% and 70.7% | [11] 97.8% and 101% | [12] 74.8% | [13] 90.2% and 59.9% | [14] 55.2% and 51.3% | [15] 65.5% and 71.7% | [16] 82% and 67.4% | [17] 45.3% and 62.3% | [18] 78.9% and 112% | [19] 72.6% | [20] 92% and 65.2%

CC(=O)c1cccc(OC(=O)c2ccccc2)c1
inactive: [1] 127% | [2] 104% | [3] 101% | [4] 97.2% | [5] 103% | [6] 90.9% | [7] 108% | [8] 91.1% | [9] 87.4% | [10] 92.1% | [11] 88.9% | [12] 110% | [13] 91.2% | [14] 103% | [15] 106% | [16] 109% | [17] 91.1% | [18] 107% | [19] 97.8% | [20] 84.7%

O=c1[nH]nnc2cc(Cl)ccc12
inactive: [1] 93.9% and 104% | [2] 109% and 129% | [3] 87.1% and 83% | [4] 104% and 103% | [5] 97.3% and 93.8% | [6] 103% and 90.7% | [7] 100% | [8] 99.8% and 101% | [9] 101% | [10] 117% and 109% | [11] 121% and 144% | [13] 105% and 100% | [14] 70.5% and 76.3% | [15] 99.3% and 105% | [17] 92.2% and 95.8% | [18] 106% | [19] 114% and 103% | [20] 104% and 95.9%

CCOC(=O)C(N)Cc1cc(I)c(O)c(I)c1 (stereo unspecified)
inactive: [1] 107% and 96.6% | [2] 105% and 104% | [3] 102% and 83.8% | [4] 109% and 95.9% | [5] 104% and 110% | [6] 98.3% and 89.8% | [7] 105% and 108% | [8] 101% and 97% | [9] 110% and 105% | [10] 111% and 116% | [11] 108% and 120% | [13] 103% and 98.7% | [14] 81.6% and 78.6% | [15] 120% and 107% | [16] 106% and 96% | [17] 91.6% and 89.2% | [18] 103% | [19] 100% and 103% | [20] 102% and 112%

CC(C)(C)C1=CC(=O)C(C(C)(C)C)=CC1=O
inactive: [1] 97.9% and 105% | [2] 109% and 99.8% | [3] 104% and 96.6% | [4] 86.2% and 101% | [5] 96.2% and 94.2% | [6] 90.8% and 101% | [7] 93.5% and 108% | [8] 87.1% and 99.6% | [9] 91.6% and 99.5% | [10] 114% and 109% | [11] 95.2% and 94.5% | [13] 93.7% and 102% | [14] 93.1% and 91.5% | [15] 102% and 94.6% | [16] 94.5% and 114% | [17] 90.7% | [18] 122% | [19] 96.1% and 97.9% | [20] 83.4% and 105%

From PubChem BioAssay (NCI)
